This note sets out measurements from PubChem BioAssay (NCATS).

Results filed as inconclusive are left out. A number with no mark means an inactive call. The source made the active and inactive calls. Calls come from the whole dose curve; as a rule, active = well fitted cell-killing curve with a large enough effect; inconclusive = small, poorly fitted or top-dose-only effect, or effect the other way; inactive = no such curve, though single readings can be large or run the other way.

The nature of experiment [1]: Quantitative High-Throughput drug screen in 47 multiple myeloma cell lines against the NCATS MIPE library collection: LP1_DSMZ cell viability assay (AID 1918982). Note: nearly all actives have a fitted effect of over 35% in size. Note: potency is the fitted concentration of half-maximal effect. An outline of the steps:
(§1)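 qHTS format: cells plated (500/well), pin-dosed with MIPE 4.0 compounds, kept 48 h at 37 °C. Readout was CellTiter-Glo luminescence, median RLU.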

The nature of experiment [2]: Quantitative High-Throughput drug screen in 47 multiple myeloma cell lines against the NCATS MIPE library collection: KMS34_JCRB cell viability assay (AID 1918985). Note: nearly all actives have a fitted effect of over 40% in size. Note: potency is the fitted concentration of half-maximal effect. An outline of the steps: as §1
A short description of experiment [3]: Quantitative High-Throughput drug screen in 47 multiple myeloma cell lines against the NCATS MIPE library collection: OPM1_PLB cell viability assay (AID 1918989). Note: nearly all actives have a fitted effect of over 40% in size. Note: potency is the fitted concentration of half-maximal effect. An outline of the steps: as §1
Experiment [4] can be described thus: Quantitative High-Throughput drug screen in 47 multiple myeloma cell lines against the NCATS MIPE library collection: SKMM1_PLB cell viability assay (AID 1919863). Note: nearly all actives have a fitted effect of over 35% in size. Note: potency is the fitted concentration of half-maximal effect. The following applies: SKMM1 myeloma viability, CellTiter-Glo ATP, 48 h; viability: active compounds read low. In outline:
as §1

Experiment [5] can be described thus: Quantitative High-Throughput drug screen in 47 multiple myeloma cell lines against the NCATS MIPE library collection: XG1_PLB cell viability assay (AID 1919866). Note: nearly all actives have a fitted effect of over 35% in size. Note: potency is the fitted concentration of half-maximal effect. An outline of the steps:
as §1

A short description of experiment [6]: Quantitative High-Throughput drug screen in 47 multiple myeloma cell lines against the NCATS MIPE library collection: PE2_PLB cell viability assay (AID 1919869). Note: nearly all actives have a fitted effect of over 35% in size. Note: potency is the fitted concentration of half-maximal effect. In outline:
as §1

Experiment [7] in a line: Quantitative High-Throughput drug screen in 47 multiple myeloma cell lines against the NCATS MIPE library collection: OPM2_DSMZ cell viability assay (AID 1919872). Note: nearly all actives have a fitted effect of over 30% in size. Note: potency is the fitted concentration of half-maximal effect. In outline:
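CellTiter-Glo luminescence (ATP) after 48 h compound exposure, 37C/5% CO2; 500 cells/well; MIPE 4.0 approved/investigational drugs pinned in; DMSO = 100%, media only = 0% viability.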

Experiment [8] is described as follows: Quantitative High-Throughput drug screen in 47 multiple myeloma cell lines against the NCATS MIPE library collection: KMS11_JCRBsus cell viability assay (AID 1919873). Note: nearly all actives have a fitted effect of over 50% in size. Note: potency is the fitted concentration of half-maximal effect. An outline of the steps: as §1
A short description of experiment [9]: Quantitative High-Throughput drug screen in 47 multiple myeloma cell lines against the NCATS MIPE library collection: KMS28BM_JCRB cell viability assay (AID 1919874). Note: nearly all actives have a fitted effect of over 35% in size. Note: potency is the fitted concentration of half-maximal effect. In outline:
as §1

Experiment [10] is described as follows: Quantitative High-Throughput drug screen in 47 multiple myeloma cell lines against the NCATS MIPE library collection: OCIMY5_PLB cell viability assay (AID 1918988). Note: nearly all actives have a fitted effect of over 65% in size. Note: potency is the fitted concentration of half-maximal effect. An outline of the steps:
as §1

Experiment [11] in a line: Quantitative High-Throughput drug screen in 47 multiple myeloma cell lines against the NCATS MIPE library collection: U266_ATCC cell viability assay (AID 1919864). Note: nearly all actives have a fitted effect of over 35% in size. Note: potency is the fitted concentration of half-maximal effect. In outline: as §1
A short description of experiment [12]: Quantitative High-Throughput drug screen in 47 multiple myeloma cell lines against the NCATS MIPE library collection: XG6_PLB cell viability assay (AID 1919865). Note: nearly all actives have a fitted effect of over 40% in size. Note: potency is the fitted concentration of half-maximal effect. In outline:
as §1

Experiment [13] in a line: Quantitative High-Throughput drug screen in 47 multiple myeloma cell lines against the NCATS MIPE library collection: UTMC2_PLB cell viability assay (AID 1919868). Note: nearly all actives have a fitted effect of over 55% in size. Note: potency is the fitted concentration of half-maximal effect. The conditions noted are these: CellTiter-Glo ATP luminescence, 48 h; viability (% of DMSO control): at 45.8 µM (top of the series). In outline:
as §1

A short description of experiment [14]: Quantitative High-Throughput drug screen in 47 multiple myeloma cell lines against the NCATS MIPE library collection: RPMI8226_ATCC cell viability assay (AID 1919871). Note: nearly all actives have a fitted effect of over 30% in size. Note: potency is the fitted concentration of half-maximal effect. In outline: as §1
The nature of experiment [15]: Quantitative High-Throughput drug screen in 47 multiple myeloma cell lines against the NCATS MIPE library collection: VP6_DJ cell viability assay (AID 1919867). Note: nearly all actives have a fitted effect of over 40% in size. Note: potency is the fitted concentration of half-maximal effect. An outline of the steps: as §1
Experiment [16] in a line: Quantitative High-Throughput drug screen in 47 multiple myeloma cell lines against the NCATS MIPE library collection: PCM6_Riken cell viability assay (AID 1919870). Note: nearly all actives have a fitted effect of over 30% in size. An outline of the steps: as §1
Experiment [17] can be described thus: Quantitative High-Throughput drug screen in 47 multiple myeloma cell lines against the NCATS MIPE library collection: KMS28PE_JCRB cell viability assay (AID 1918983). In outline: as §1
Experiment [18] is described as follows: Quantitative High-Throughput drug screen in 47 multiple myeloma cell lines against the NCATS MIPE library collection: L363_DSMZ cell viability assay (AID 1918984). An outline of the steps:
as §1

A short description of experiment [19]: Quantitative High-Throughput drug screen in 47 multiple myeloma cell lines against the NCATS MIPE library collection: OCIMY7_PLB cell viability assay (AID 1918987). Note: potency is the fitted concentration of half-maximal effect; nearly all actives have a fitted effect of over 65% in size. In outline:
as §1

Regarding `NC(=O)c1ccc(I)c([N+](=O)[O-])c1`, the Potency entry in experiment [1], in [2], in [7], in experiment [8] and in [9] was “inactive” in each case. Moreover, the Potency is 23.5 µM (active) in experiment [3], 18.7 µM (active) in experiment [5] and 20.9 µM (active) in [6]. Besides, the viability in experiment [4] was 102%.

Regarding `CC(C)(C)NCC(O)c1ccc(O)c(CO)c1` (configuration not stated), the Potency result in experiment [1], in experiment [3], in experiment [11], in experiment [12], in experiment [5] and in experiment [13] was “inactive” each time. For the same compound, the Potency entry in experiment [14] and in experiment [7] was “inactive” each time. In experiment [10], the Potency was 0.0148 µM (active).

Regarding `Cc1cccc(-c2nn(C(=S)Nc3ccccc3)cc2-c2ccnc3ccccc23)n1`, the Potency was 20.9 µM (active) in experiment [1]; 1.48 µM (active) in [10]; 6.62 µM (active) in experiment [3]; 9.35 µM (active) in experiment [15]; 7.43 µM (active) in [6]. For the same compound, the Potency result in [12], in experiment [14], in experiment [7] and in experiment [9] was “inactive” each time.

On to `COc1cc(Nc2ncc3c(n2)-c2ccc(Cl)cc2C(c2c(F)cccc2OC)=NC3)ccc1C(=O)O`, for which the Potency result in [1] and in [11] was “inactive” throughout. Moreover, the viability in experiment [4] was 78.9%.

With `Cn1c(=O)c(F)c(Nc2ccc(I)cc2F)c2c(=O)n(C[C@@H](O)CO)cnc21`, the Potency entry in experiment [1], in experiment [2], in experiment [5], in experiment [14] and in [9] was “inactive” throughout. Moreover, the Potency in [11] and in experiment [6] was 9.35 µM (active) each time.

With `COc1cc2c(cc1OC)CN(CCc1ccc(NC(=O)c3cccc4c(=O)c5cccc(OC)c5[nH]c34)cc1)CC2`, the Potency entry in experiment [1], in experiment [2], in [15], in [14], in experiment [7] and in experiment [8] was “inactive” in each case. Moreover, the Potency result in [9] was “inactive”. In addition, the Potency is 16.6 µM (active) in [3], 9.35 µM (active) in [11] and 20.9 µM (active) in [6].

Consider `C1COC(NC(C2CC2)C2CC2)=N1`, for which the Potency entry in [1], in experiment [10], in experiment [7], in experiment [8] and in experiment [9] was “inactive” in each case. In addition, the Potency in experiment [3] was 16.6 µM (active).

Regarding `CC(C[N+](C)(C)C)OC(N)=O` (configuration not stated), the Potency entry in experiment [1], in [3], in experiment [11], in experiment [6], in experiment [16] and in [14] was “inactive” in each case. Also, the Potency result in [9] was “inactive”. In addition, the Potency in [10] is 16.6 µM (active).

For `O=C1CCC(N2C(=O)c3ccccc3C2=O)C(=O)N1` (configuration not stated), the Potency result in [1], in experiment [3], in experiment [12], in experiment [6], in experiment [16] and in experiment [7] was “inactive” in each case. For the same compound, in experiment [9], the Potency entry was “inactive”. Further, the Potency is 23.5 µM (active) in [4], 18.7 µM (active) in experiment [11] and 3.72 µM (active) in experiment [5].

For `CO[C@@H]1[C@H](N(C)C(=O)c2ccccc2)C[C@H]2O[C@]1(C)n1c3ccccc3c3c4c(c5c6ccccc6n2c5c31)C(=O)NC4`, the Potency was 5.26 µM (active) in [17]; 1.66 µM (active) in [18]; 1.32 µM (active) in experiment [2]; 0.235 µM (active) in [19]; 1.48 µM (active) in experiment [10]; 1.18 µM (active) in [3]. For the same compound, the Potency was 8.33 µM (active) in experiment [4]; 0.372 µM (active) in experiment [12]; 0.418 µM (active) in [15]; 0.935 µM (active) in [13]; 0.59 µM (active) in experiment [6]; 7.43 µM (active) in experiment [14]. Besides, the Potency in experiment [7] was 3.72 µM (active); in experiment [8] it was 1.87 µM (active); in experiment [9] it was 2.96 µM (active).

In the case of `Cc1cn[nH]c1`, the Potency in [17] is 0.0743 µM (active); in [18], 0.469 µM (active); in experiment [2], 0.0662 µM (active); in experiment [10], 0.0093 µM (active); in experiment [3], 1.66 µM (active); in experiment [4], 0.0662 µM (active). For the same compound, the Potency in experiment [11] is 0.662 µM (active); in [5], 1.05 µM (active); in experiment [15], 0.0935 µM (active); in experiment [6] it was 4.69 µM (active); in experiment [14], 0.118 µM (active); in experiment [7], 4.18 µM (active). For the same compound, the Potency is 0.166 µM (active) in experiment [8] and 0.0469 µM (active) in experiment [9].

`NC(N)=NC(=O)c1nc(Cl)c(N)nc1N`: the Potency entry in experiment [1], in experiment [11] and in experiment [7] was “inactive” each time.

Turning to `CCn1c(-c2nonc2N)nc2cnc(Oc3cccc(NC(=O)c4ccc(OCCN5CCOCC5)cc4)c3)cc21`, the Potency is 14.8 µM (active) in [1]; 2.35 µM (active) in experiment [19]; 16.6 µM (active) in experiment [3]; 8.33 µM (active) in experiment [15]; 0.935 µM (active) in [13]; 10.5 µM (active) in experiment [6]. Moreover, the Potency in experiment [8] was 11.8 µM (active); in [9], 5.26 µM (active).

`CCc1cncnc1N1CCN(Cc2nc3ccc(C(F)(F)F)cc3[nH]2)CC1`: the Potency in [17] is 20.9 µM (active); in [18] it was 5.26 µM (active); in [19] it was 23.5 µM (active); in experiment [10], 23.5 µM (active); in [3] it was 18.7 µM (active); in experiment [4], 18.7 µM (active). The Potency in experiment [5] was 10.5 µM (active); in [13], 18.7 µM (active); in [7] it was 9.35 µM (active); in [8], 11.8 µM (active); in experiment [9], 23.5 µM (active).
